Legend:
Test in all cases: DAPPL (digital affinity profiling via proximity ligation, sequencing); 10 mM Tris-HCl pH 7.5, 50 mM NaCl, 1 mM DTT, 4% glycerol, room temperature, 30 min; GST-TFs on glutathione beads, 16-mer random dsDNA library, 0.1% formaldehyde crosslink after washing; high values mean tight binding
[1] = biological target: T1, FEV (Homo sapiens, UniProt Q99581 1-238); conditions: protein: recombinant; tags: N-terminal GST; dsDNA, one strand shown
T1 sequence: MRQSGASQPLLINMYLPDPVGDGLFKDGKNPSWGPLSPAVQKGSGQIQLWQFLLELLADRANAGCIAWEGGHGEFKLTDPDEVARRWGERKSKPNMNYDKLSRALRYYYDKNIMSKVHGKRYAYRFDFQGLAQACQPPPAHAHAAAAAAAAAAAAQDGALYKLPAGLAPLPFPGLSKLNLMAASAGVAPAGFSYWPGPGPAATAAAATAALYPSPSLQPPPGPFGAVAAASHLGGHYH
Method in brief: (§1)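 Binding signal is each hexamer's read frequency for a factor divided by its frequency in the tag-only sample. The factors were GST-fused human transcription factors from yeast, captured on glutathione beads, DNA-barcoded and pooled with that sample. Pools were incubated with 200 nmole of a random double-stranded 16-mer DNA library in Tris/NaCl/DTT/glycerol buffer at room temperature for 30 min, then washed, crosslinked with 0.1% formaldehyde, proximity-ligated with BsaI/T4 ligase (1 h, 37 °C), PCR-amplified and sequenced on an Illumina NextSeq500.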

[2] = biological target: ETV5 (Homo sapiens, UniProt P41161 1-510); conditions: protein: recombinant; tags: N-terminal GST; dsDNA, one strand shown
ETV5, sequence (P41161 whole entry): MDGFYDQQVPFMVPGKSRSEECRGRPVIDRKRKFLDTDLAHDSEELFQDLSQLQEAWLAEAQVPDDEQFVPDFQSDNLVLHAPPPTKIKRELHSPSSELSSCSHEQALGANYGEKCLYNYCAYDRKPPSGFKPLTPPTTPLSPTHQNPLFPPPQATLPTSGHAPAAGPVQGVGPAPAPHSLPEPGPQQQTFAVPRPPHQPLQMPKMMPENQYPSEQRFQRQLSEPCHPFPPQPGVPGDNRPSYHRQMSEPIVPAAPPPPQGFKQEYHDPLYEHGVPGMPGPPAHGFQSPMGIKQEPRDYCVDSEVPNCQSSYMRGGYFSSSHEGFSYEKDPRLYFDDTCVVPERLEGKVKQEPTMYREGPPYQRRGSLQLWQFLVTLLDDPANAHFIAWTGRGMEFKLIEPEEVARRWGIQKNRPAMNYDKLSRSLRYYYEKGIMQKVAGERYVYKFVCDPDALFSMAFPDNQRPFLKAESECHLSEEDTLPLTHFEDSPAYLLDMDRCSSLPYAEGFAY
Method in brief: as §1

[3] = biological target: HSF1 (Homo sapiens, UniProt Q00613 1-529); conditions: protein: recombinant; tags: N-terminal GST; chain copies: 3; dsDNA, one strand shown
HSF1, sequence (Q00613 whole entry): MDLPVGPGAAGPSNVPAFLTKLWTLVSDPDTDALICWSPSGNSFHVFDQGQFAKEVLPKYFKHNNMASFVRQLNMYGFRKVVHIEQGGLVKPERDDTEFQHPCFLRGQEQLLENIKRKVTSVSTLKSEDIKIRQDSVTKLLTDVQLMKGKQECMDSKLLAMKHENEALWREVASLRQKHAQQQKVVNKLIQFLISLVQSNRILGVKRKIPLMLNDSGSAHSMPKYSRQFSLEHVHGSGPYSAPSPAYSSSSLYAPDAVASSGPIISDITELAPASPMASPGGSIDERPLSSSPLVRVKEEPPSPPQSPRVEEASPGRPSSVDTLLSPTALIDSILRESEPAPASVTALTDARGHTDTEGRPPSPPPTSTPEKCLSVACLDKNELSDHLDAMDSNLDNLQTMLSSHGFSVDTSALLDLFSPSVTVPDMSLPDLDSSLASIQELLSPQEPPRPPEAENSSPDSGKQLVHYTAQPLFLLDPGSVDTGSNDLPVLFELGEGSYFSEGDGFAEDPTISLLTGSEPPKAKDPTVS
Method in brief: as §1

[4] = biological target: T2, SPIC (Homo sapiens, UniProt Q8N5J4 1-248); conditions: protein: recombinant; tags: N-terminal GST; dsDNA, one strand shown
T2 sequence: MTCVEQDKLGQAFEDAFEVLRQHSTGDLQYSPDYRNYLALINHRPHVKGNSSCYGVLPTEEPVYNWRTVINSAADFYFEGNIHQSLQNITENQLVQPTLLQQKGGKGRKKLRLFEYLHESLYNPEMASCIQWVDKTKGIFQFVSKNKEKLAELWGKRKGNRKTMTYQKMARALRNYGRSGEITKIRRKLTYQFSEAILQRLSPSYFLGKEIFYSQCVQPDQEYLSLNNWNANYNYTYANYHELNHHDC
Method in brief: as §1

[5] = biological target: ELF4 (Homo sapiens, UniProt Q99607 1-663); conditions: protein: recombinant; tags: N-terminal GST; dsDNA, one strand shown
ELF4, sequence (Q99607 whole entry): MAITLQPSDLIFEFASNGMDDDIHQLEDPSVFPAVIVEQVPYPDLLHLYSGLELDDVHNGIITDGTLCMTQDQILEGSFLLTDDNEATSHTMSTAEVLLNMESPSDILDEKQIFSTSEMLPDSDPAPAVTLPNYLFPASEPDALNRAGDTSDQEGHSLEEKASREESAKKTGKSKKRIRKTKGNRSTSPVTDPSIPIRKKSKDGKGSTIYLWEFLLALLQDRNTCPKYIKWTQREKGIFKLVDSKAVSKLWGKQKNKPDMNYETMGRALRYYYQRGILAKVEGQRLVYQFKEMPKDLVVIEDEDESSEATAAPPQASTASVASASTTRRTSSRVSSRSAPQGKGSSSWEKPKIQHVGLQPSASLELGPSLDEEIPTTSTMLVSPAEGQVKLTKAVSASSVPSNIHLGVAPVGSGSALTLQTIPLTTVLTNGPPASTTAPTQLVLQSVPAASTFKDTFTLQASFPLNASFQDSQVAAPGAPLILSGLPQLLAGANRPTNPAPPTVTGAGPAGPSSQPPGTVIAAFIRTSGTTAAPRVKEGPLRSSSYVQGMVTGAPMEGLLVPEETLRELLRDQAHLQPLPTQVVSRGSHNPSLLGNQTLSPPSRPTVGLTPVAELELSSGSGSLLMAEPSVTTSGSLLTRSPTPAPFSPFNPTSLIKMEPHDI
Method in brief: as §1

[6] = biological target: T3, ELK4 (Homo sapiens, UniProt P28324-2 1-405); conditions: protein: recombinant; tags: N-terminal GST; dsDNA, one strand shown
T3 sequence: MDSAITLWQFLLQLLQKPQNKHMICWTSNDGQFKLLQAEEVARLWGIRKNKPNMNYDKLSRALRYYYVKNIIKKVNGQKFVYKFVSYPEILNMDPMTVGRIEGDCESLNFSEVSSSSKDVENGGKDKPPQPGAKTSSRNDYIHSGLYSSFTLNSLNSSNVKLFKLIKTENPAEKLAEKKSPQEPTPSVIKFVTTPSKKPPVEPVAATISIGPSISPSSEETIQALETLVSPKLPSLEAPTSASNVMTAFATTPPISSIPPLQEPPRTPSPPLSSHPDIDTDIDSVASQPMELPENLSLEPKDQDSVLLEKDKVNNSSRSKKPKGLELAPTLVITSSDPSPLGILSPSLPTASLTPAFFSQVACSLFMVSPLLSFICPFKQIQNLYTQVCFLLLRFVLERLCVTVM
Method in brief: as §1

[7] = biological target: T4, ETV2 (Homo sapiens, UniProt O00321 1-342); conditions: protein: recombinant; tags: N-terminal GST; dsDNA, one strand shown
T4 sequence: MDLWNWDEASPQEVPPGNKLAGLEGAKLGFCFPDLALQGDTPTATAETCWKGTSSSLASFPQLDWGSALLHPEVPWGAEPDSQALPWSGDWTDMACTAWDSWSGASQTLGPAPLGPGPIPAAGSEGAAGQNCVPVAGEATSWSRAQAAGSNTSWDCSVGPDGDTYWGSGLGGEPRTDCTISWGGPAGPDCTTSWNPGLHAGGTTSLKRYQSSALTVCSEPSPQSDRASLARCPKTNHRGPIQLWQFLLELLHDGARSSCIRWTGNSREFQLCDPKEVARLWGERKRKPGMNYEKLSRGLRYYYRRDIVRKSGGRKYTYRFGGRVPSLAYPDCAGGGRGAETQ
Method in brief: as §1

[8] = biological target: T5, ELF3 (Homo sapiens, UniProt P78545 1-371); conditions: protein: recombinant; tags: N-terminal GST; dsDNA, one strand shown
T5 sequence: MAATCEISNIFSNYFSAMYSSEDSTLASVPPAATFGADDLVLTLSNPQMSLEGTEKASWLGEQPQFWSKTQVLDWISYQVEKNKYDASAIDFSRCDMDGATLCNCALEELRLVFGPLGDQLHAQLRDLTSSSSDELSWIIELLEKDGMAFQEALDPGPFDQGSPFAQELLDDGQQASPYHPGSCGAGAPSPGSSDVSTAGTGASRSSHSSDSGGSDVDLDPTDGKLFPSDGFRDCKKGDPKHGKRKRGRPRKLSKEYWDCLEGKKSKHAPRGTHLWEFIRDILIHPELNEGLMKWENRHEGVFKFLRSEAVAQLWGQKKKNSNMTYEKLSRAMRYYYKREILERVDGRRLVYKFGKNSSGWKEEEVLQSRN
Method in brief: as §1

[9] = biological target: CRX (Homo sapiens, UniProt O43186 1-299); conditions: protein: recombinant; tags: N-terminal GST; dsDNA, one strand shown
CRX, sequence (O43186 whole entry): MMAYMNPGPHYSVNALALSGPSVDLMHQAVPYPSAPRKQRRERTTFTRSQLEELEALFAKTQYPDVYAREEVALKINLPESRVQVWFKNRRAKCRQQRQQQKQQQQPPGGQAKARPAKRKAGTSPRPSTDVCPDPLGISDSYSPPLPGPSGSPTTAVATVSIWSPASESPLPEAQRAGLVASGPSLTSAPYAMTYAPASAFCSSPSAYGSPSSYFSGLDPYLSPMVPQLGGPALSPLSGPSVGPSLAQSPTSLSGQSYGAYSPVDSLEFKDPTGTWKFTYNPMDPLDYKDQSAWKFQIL
Method in brief: as §1

[10] = biological target: ETV1 (Homo sapiens, UniProt P50549 1-477); conditions: protein: recombinant; tags: N-terminal GST; dsDNA, one strand shown
ETV1, sequence (P50549 whole entry): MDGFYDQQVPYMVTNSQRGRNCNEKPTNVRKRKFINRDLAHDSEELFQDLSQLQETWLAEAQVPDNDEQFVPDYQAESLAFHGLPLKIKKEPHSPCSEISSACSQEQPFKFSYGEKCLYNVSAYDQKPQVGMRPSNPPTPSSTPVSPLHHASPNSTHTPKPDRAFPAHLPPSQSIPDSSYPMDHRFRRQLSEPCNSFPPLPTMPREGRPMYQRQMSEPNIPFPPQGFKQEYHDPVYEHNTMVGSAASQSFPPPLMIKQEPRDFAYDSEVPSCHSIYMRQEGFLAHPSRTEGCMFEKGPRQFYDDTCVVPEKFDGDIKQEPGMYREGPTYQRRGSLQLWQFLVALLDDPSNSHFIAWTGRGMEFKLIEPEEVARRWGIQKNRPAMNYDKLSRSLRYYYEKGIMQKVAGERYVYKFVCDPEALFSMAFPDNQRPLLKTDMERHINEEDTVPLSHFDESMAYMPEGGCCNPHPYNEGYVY
Method in brief: as §1

[11] = biological target: T6, ERF (Homo sapiens, UniProt P50548 1-548); conditions: protein: recombinant; tags: N-terminal GST; dsDNA, one strand shown
T6 sequence: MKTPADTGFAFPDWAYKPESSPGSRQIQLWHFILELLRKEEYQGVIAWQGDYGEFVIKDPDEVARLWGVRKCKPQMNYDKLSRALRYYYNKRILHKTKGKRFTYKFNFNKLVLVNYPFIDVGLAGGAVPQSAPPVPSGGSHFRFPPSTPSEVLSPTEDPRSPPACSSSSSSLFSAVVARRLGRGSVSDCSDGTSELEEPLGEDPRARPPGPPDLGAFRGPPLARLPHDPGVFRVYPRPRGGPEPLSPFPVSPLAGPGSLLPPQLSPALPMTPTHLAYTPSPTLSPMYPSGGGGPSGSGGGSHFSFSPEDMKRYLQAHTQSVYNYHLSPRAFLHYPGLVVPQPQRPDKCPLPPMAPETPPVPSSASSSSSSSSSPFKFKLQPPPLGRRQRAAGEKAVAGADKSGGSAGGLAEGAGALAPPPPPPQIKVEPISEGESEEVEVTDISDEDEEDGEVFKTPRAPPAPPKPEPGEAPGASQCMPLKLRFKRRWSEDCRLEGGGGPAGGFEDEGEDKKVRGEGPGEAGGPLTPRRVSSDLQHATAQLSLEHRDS
Method in brief: as §1

[12] = biological target: T7, ETV3L (Homo sapiens, UniProt Q6ZN32 1-361); conditions: protein: recombinant; tags: N-terminal GST; dsDNA, one strand shown
T7 sequence: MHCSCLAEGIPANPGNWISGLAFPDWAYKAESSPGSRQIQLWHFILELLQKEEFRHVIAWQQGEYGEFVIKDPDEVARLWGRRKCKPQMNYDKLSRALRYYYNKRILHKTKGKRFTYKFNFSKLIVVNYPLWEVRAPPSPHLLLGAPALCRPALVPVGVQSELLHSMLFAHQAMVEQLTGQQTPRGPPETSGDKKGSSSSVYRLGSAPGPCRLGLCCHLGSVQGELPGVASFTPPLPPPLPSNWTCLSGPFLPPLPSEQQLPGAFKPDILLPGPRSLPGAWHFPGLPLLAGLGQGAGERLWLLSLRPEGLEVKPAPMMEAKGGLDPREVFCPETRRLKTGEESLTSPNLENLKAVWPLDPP
Method in brief: as §1

[13] = biological target: T8, ETS2 (Homo sapiens, UniProt P15036 1-469); conditions: protein: recombinant; tags: N-terminal GST; dsDNA, one strand shown
T8 sequence: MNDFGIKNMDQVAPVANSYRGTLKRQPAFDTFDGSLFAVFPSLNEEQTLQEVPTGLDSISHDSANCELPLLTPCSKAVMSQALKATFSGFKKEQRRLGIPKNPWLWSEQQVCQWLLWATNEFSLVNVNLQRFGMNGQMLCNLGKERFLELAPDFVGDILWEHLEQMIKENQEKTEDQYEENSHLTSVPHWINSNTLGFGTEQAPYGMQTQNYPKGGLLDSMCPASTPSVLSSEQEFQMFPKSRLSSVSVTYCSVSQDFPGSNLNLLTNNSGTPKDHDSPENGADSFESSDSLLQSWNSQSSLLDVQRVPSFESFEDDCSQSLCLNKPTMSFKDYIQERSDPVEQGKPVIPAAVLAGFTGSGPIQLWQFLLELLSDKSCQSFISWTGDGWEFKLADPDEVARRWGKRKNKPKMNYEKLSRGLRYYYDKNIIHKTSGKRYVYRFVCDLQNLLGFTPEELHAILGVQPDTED
Method in brief: as §1

[14] = biological target: T9, SPDEF (Homo sapiens, UniProt O95238 1-335); conditions: protein: recombinant; tags: N-terminal GST; dsDNA, one strand shown
T9 sequence: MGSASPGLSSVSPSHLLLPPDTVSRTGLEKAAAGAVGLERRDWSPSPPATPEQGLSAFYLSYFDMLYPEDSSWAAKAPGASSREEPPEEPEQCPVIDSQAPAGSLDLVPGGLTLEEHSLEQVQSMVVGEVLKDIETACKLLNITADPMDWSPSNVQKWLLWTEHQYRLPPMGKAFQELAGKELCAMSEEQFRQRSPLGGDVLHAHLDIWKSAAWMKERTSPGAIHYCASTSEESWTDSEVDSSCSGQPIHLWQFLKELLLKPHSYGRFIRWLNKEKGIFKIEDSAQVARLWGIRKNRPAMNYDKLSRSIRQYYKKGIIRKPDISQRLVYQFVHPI
Method in brief: as §1

[15] = biological target: T10, ETV7 (Homo sapiens, UniProt Q9Y603 1-341); conditions: protein: recombinant; tags: N-terminal GST; dsDNA, one strand shown
T10 sequence: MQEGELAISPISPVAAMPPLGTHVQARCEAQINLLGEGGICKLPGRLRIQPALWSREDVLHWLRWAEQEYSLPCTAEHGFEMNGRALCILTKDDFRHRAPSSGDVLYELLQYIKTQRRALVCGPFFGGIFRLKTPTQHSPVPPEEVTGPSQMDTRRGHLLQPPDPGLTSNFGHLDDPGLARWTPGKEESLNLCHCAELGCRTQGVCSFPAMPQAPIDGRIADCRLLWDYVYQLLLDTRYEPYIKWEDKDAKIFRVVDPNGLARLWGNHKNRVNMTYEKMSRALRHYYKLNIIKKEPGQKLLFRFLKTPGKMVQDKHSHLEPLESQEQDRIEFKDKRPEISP
Method in brief: as §1

[16] = biological target: T11, ELF5 (Homo sapiens, UniProt Q9UKW6-2 1-255); conditions: protein: recombinant; tags: N-terminal GST; dsDNA, one strand shown
T11 sequence: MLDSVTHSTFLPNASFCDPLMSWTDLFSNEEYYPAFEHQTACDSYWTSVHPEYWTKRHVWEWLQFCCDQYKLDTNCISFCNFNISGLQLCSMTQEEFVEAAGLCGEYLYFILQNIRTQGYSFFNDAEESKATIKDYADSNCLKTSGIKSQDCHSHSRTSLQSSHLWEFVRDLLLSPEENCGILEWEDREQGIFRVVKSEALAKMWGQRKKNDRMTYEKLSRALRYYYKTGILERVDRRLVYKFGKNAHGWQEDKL
Method in brief: as §1

[17] = biological target: T12, ETV3 (Homo sapiens, UniProt P41162-2 1-143); conditions: protein: recombinant; tags: N-terminal GST; dsDNA, one strand shown
T12 sequence: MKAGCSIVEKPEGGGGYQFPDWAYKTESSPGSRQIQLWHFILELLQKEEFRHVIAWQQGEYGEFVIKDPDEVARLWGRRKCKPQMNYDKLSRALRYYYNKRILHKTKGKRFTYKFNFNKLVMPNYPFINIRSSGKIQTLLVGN
Method in brief: as §1

[18] = biological target: ETV6 (Homo sapiens, UniProt P41212 1-452); conditions: protein: recombinant; tags: N-terminal GST; dsDNA, one strand shown
ETV6, sequence (P41212 whole entry): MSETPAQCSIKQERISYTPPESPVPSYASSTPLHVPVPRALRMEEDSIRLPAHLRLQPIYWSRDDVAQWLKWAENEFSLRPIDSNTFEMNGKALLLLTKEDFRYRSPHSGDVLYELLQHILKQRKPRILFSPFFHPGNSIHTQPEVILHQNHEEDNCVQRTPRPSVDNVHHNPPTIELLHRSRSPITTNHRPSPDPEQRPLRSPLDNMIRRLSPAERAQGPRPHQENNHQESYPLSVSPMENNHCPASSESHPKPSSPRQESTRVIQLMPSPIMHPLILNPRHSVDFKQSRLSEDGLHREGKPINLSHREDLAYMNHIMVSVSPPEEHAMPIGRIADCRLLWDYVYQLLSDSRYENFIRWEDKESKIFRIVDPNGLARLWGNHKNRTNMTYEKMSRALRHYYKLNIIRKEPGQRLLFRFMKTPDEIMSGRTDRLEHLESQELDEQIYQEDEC
Method in brief: as §1

Sequence: ACTTTG
- binding signal [1]: 1.13 fold enrichment (6-mer frequency, TF over GST control)
- binding signal [2]: 1.3 fold enrichment (6-mer frequency, TF over GST control)
- binding signal [3]: 1.14 fold enrichment (6-mer frequency, TF over GST control)
- binding signal [4]: 1.33 fold enrichment (6-mer frequency, TF over GST control)
- binding signal [5]: 1.29 fold enrichment (6-mer frequency, TF over GST control)
- binding signal [6]: 1.22 fold enrichment (6-mer frequency, TF over GST control)
- binding signal [7]: 1.39 fold enrichment (6-mer frequency, TF over GST control)
- binding signal [8]: 1.28 fold enrichment (6-mer frequency, TF over GST control)
- binding signal [9]: 1.18 fold enrichment (6-mer frequency, TF over GST control)
- binding signal [10]: 1.21 fold enrichment (6-mer frequency, TF over GST control)
- binding signal [11]: 1.25 fold enrichment (6-mer frequency, TF over GST control)
- binding signal [12]: 1.2 fold enrichment (6-mer frequency, TF over GST control)
- binding signal [13]: 1.18 fold enrichment (6-mer frequency, TF over GST control)
- binding signal [14]: 1.14 fold enrichment (6-mer frequency, TF over GST control)
- binding signal [15]: 1.11 fold enrichment (6-mer frequency, TF over GST control)
- binding signal [16]: 1.25 fold enrichment (6-mer frequency, TF over GST control)
- binding signal [17]: 1.42 fold enrichment (6-mer frequency, TF over GST control)
- binding signal [18]: 1.18 fold enrichment (6-mer frequency, TF over GST control)
